Our source for the outcome and AC50 values is PubChem BioAssay (EPA / NIEHS).

Experiment [1] in a line: APR_HepG2_CellCycleArrest_24hr: Apredica 24-hour HepG2 Assay for Cell Cycle Arrest (AID 2282905).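 Also: cell cycle arrest scored as ratio of 2N to 4N nuclear DNA content.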 Conditions: imaging, actives raise or lower the signal. In a few lines:
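Step one: dose HepG2 with test compounds, 0.39–200 uM, 0.5% DMSO, 24 hr. Step two: fix, permeabilize, stain nuclei with Hoechst 33342. Step three: image six fields per well at 20x, quantify DNA content, fit bidirectionally relative to DMSO.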

A short description of experiment [2]: APR_HepG2_NuclearSize_24hr: Apredica 24-hour HepG2 Assay for Nuclear Size (AID 2282907). The settings on record: high-content imaging, actives raise or lower the signal. In a few lines:
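After fixation and permeabilization, 24-hr-treated HepG2 cells were stained with Hoechst 33342 and imaged on an ArrayScan (20x). Doses spanned 0.39–200 uM in duplicate. Nuclear diameter changes in either direction were fitted relative to 0.5% DMSO controls.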

Experiment [3] can be described thus: APR_HepG2_CellLoss_24hr: Apredica 24-hour HepG2 Assay for Cell Loss (AID 2282908).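 As to AC50: fit in both directions so a hit may be cell loss or gain.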 Conditions: high-content imaging. In a few lines:
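Duplicate wells received compound at ten concentrations (0.39–200 uM; final DMSO 0.5% v/v). After fixation with formaldehyde, nuclei stained with Hoechst 33342 were imaged at 20x. Loss or gain of cell count was fitted relative to DMSO controls.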

A short description of experiment [4]: APR_HepG2_MicrotubuleCSK_24hr: Apredica 24-hour HepG2 Assay for Microtubule CSK Stabilty (AID 2282909). Conditions: HepG2 microtubule cytoskeleton imaging, actives raise or lower the signal. In a few lines:
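Microtubule stability is scored from tubulin immunofluorescence in fixed HepG2 cells imaged at 20x. Cells receive ten compound concentrations up to 200 uM for 24 h; taxol and DMSO serve as positive and negative controls.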

Experiment [5] can be described thus: APR_HepG2_MitoticArrest_24hr: Apredica 24-hour HepG2 Assay for Mitotic Arrest (AID 2282910). The settings on record: high-content imaging, actives raise or lower the signal. In a few lines: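 Treatment lasted 24 hr in the human HepG2 line at 0.39–200 uM, solvent held at 0.5% DMSO. Fixed cells were stained with Hoechst 33342 and anti-phospho-histone H3, imaged at 20x, and analysed by gain- or loss-of-signal fitting against DMSO.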

Experiment [6] can be described thus: APR_HepG2_MitoMembPot_24hr: Apredica 24-hour HepG2 Assay for Mitochondrial Membrane Potential (AID 2282911). Conditions: imaging, actives raise or lower the signal. In a few lines: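 HepG2 human liver cells were exposed 24 hr to compounds at 0.39–200 uM (final DMSO 0.5% v/v) in duplicate. MitoTracker Red CMXRos (250 nM, 30 min) was loaded before formaldehyde fixation; fluorescence was imaged by ArrayScan HCS and fitted bidirectionally versus DMSO.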

Experiment [7] can be described thus: APR_HepG2_p53Act_24hr: Apredica 24-hour HepG2 Assay for p53 Activation (AID 2282913).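 Also: p53 protein immunofluorescence averaged per cell in HepG2 with Hoechst nuclei.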 Conditions: high-content imaging, actives raise or lower the signal. In a few lines: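 HepG2 cells exposed 24 hr to compounds at 0.39–200 uM (10 concentrations, duplicate), final DMSO 0.5% v/v. After formaldehyde fixation and Triton permeabilization, p53 was immunolabeled (sheep anti-p53, Cy5 secondary) with Hoechst 33342 nuclear counterstain, then imaged by high-content fluorescence microscopy.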

Experiment [8] is described as follows: APR_HepG2_CellCycleArrest_72hr: Apredica 72-hour HepG2 Assay for Cell Cycle Arrest (AID 2282914). Conditions: high-content imaging, actives raise or lower the signal. In a few lines: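 HepG2 cells were exposed to compounds at 0.39–200 uM (0.5% v/v DMSO final, duplicates) for 72 hr, fixed in 3.7% formaldehyde, permeabilized and stained with Hoechst 33342. Nuclear DNA content was quantified by high-content imaging; gain or loss of signal was fitted bidirectionally against DMSO.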

The nature of experiment [9]: APR_HepG2_CellLoss_72hr: Apredica 72-hour HepG2 Assay for Cell Loss (AID 2282915). The settings on record: high-content imaging. In a few lines:
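HepG2 cells were exposed for 72 hr to compounds at 0.39–200 uM (ten concentrations, duplicate) in 0.5% v/v final DMSO. Nuclei were stained with Hoechst 33342 after 3.7% formaldehyde fixation, imaged at 20x, and counted; fits bidirectional versus DMSO.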

A short description of experiment [10]: APR_HepG2_P-H2AX_72hr: Apredica 72-hour HepG2 Assay for H2AX Phosphorylation (AID 2282916).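 Also: phospho-histone H2A.x immunostain intensity per cell marking DNA damage.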 Conditions: imaging, actives raise or lower the signal. Put shortly: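 Phospho-H2A.x imaging endpoint in HepG2 after 72 hr compound exposure (0.39–200 uM, duplicate wells). Activity derived by bidirectional curve fitting with DMSO as baseline.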
Experiment [11] can be described thus: APR_HepG2_MitoMembPot_72hr: Apredica 72-hour HepG2 Assay for Mitochondrial Membrane Potential (AID 2282917). The settings on record: imaging, actives raise or lower the signal. Put shortly: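 HepG2 cells exposed 72 h to compounds at 0.39–200 uM (0.5% v/v DMSO, duplicates); MitoTracker Red CMXRos 250 nM loaded 30 min before 3.7% formaldehyde fixation, imaged by HCS fluorescence. Bidirectional fit versus DMSO.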

Experiment [12] can be described thus: APR_HepG2_MitoticArrest_72hr: Apredica 72-hour HepG2 Assay for Mitotic Arrest (AID 2282918). Conditions: high-content imaging, actives raise or lower the signal. Put shortly: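 HepG2 cells were exposed for 72 hr to compound at 0.39–200 uM (10 concentrations, duplicate) in 0.5% v/v DMSO, fixed in 3.7% formaldehyde, immunostained for phospho-histone H3 with Hoechst 33342 and imaged by high-content fluorescence; bidirectional fits versus DMSO.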

Experiment [13] can be described thus: APR_HepG2_MicrotubuleCSK_72hr: Apredica 72-hour HepG2 Assay for Microtubule CSK Stabilty (AID 2282919). The settings on record: HepG2 microtubule cytoskeleton, high-content imaging, actives raise or lower the signal. Put shortly: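 Ten-point dosing (0.39–200 uM, 0.5% DMSO) of HepG2 for 72 hr, with taxol as the cytoskeletal positive control. The cells were formaldehyde-fixed and then stained with alpha-tubulin/Cy5 and Hoechst. Imaging at 20x used a −2 um Z offset for tubulin.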

Experiment [14] in a line: APR_HepG2_P-H2AX_24hr: Apredica 24-hour HepG2 Assay for H2AX Phosphorylation (AID 2282920). Conditions: high-content imaging, actives raise or lower the signal. In a few lines: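 HepG2 human liver cells were exposed for 24 hr to compounds at 0.39–200 uM in duplicate, with 0.5% v/v DMSO final. Fixed cells were immunostained for phospho-histone H2A.x plus Hoechst 33342, imaged by HCS fluorescence, and fitted bidirectionally against DMSO.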

A short description of experiment [15]: APR_HepG2_StressKinase_72hr: Apredica 72-hour HepG2 Assay for Stress Kinase (AID 2282921). The settings on record: HepG2 stress kinase (phospho-c-Jun) imaging, actives raise or lower the signal. Put shortly: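 Stress kinase signal reflects nuclear phospho-c-Jun staining in fixed, permeabilized cells exposed 72 h to compound at 0.39–200 uM; DMSO-normalized, fitted for increases or decreases.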

Experiment [16] in a line: APR_HepG2_StressKinase_24hr: Apredica 24-hour HepG2 Assay for Stress Kinase (AID 2282922). The settings on record: HepG2 stress kinase (phospho-c-Jun) imaging, actives raise or lower the signal. In a few lines:
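After 24 hr compound treatment (up to 200 uM, final DMSO 0.5% v/v), HepG2 cells are fixed and multiplex-labeled; phospho-c-Jun intensity is captured by high-content fluorescence imaging and analyzed relative to DMSO.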

Experiment [17] in a line: APR_HepG2_p53Act_72hr: Apredica 72-hour HepG2 Assay for p53 Activation (AID 2282923).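 Also: average cellular p53 protein immunofluorescence intensity in HepG2 cells.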 Conditions: high-content imaging, actives raise or lower the signal. Put shortly:
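Fixed-cell p53 staining (sheep primary, Cy5 secondary) measured by fluorescence imaging following 72 hr treatment at 0.39–200 uM in 0.5% DMSO; DMSO served as negative control and baseline.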

The nature of experiment [18]: APR_HepG2_MitoMass_72hr: Apredica 72-hour HepG2 Assay for Mitochondrial Mass (AID 2282924).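 Also: MitoTracker Red CMXRos stain intensity per cell imaged as mitochondrial mass.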 Conditions: high-content imaging, actives raise or lower the signal. In a few lines: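 Steps: treat HepG2 72 hr (0.39–200 uM, duplicate wells); load MitoTracker Red CMXRos, 250 nM, 30 min; fix with 3.7% formaldehyde, permeabilise with 0.5% Triton X-100; capture images, nuclei via Hoechst 33342; fit bidirectionally against DMSO.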

Experiment [19] can be described thus: APR_HepG2_NuclearSize_72hr: Apredica 72-hour HepG2 Assay for Nuclear Size (AID 2282925). The settings on record: high-content imaging, actives raise or lower the signal. In a few lines: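 Compounds (0.39–200 uM, final DMSO 0.5%) were applied to HepG2 for 72 hr. Cells were then formaldehyde-fixed, permeabilized and labelled with Hoechst 33342. Nuclear diameter was quantified from six images per well.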

Experiment [20] in a line: ACEA_ER_80hr: ACEA Biosciences xCELLigence Real-Time Cell Analysis on Estrogen Receptor Agonism for Proliferation (AID 2282667; active = hit-call score of the fitted dose curve at least 0.9, where 1 is the maximum). The settings on record: T47D proliferation, impedance (xCELLigence), 80 h. Put shortly: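 T47D human breast cells were seeded on electrode plates, monitored overnight, then exposed continuously to compounds in eight-point 1:4 dilutions from 100 uM (max 0.5% DMSO). Impedance-based growth was read at 80 h, fitted upward relative to DMSO.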

Records with an inconclusive call do not appear. Active and inactive are the calls of the source. The calls were made as follows, unless noted: active = hit-call score of the fitted dose curve at least 0.9, where 1 is the maximum; inactive = score below 0.9.

`Cc1ccccc1N`: the call in experiment [1], in experiment [2], in experiment [3], in experiment [4], in experiment [5] and in experiment [6] was inactive. Further, the outcome in [7], in [8], in [9], in experiment [10], in experiment [11] and in [12] was inactive. Moreover, the compound was called inactive in [13], in [14], in [15], in experiment [16], in [17] and in experiment [18]. Further, in experiment [19], the compound was called inactive.
Consider `ClC1=C(Cl)[C@]2(Cl)[C@H]3[C@H]([C@H]4C=C[C@H]3C4)[C@@]1(Cl)C2(Cl)Cl`, for which the call in experiment [20] was inactive.
In general, AC50 refers to the concentration giving half of the maximal activity seen. Regarding `NC(=O)O`, the AC50 in [1] is 10.7 µM (active); in experiment [2], 9.65 µM (active); in [3] it was 6.38 µM (active); in experiment [4] it was 12.2 µM (active); in [5] it was 5.54 µM (active); in experiment [6], 0.205 µM (active). Further, the half-maximal activity concentration (AC50) in [7] is 9.29 µM (active); in experiment [8], 12.2 µM (active); in [9], 3.92 µM (active); in [10] it was 4.73 µM (active); in experiment [12], 4.17 µM (active); in experiment [13], 3.05 µM (active). In addition, the AC50 in experiment [14] was 9.46 µM (active); in experiment [15] it was 3.02 µM (active); in [16], 4.39 µM (active); in experiment [17], 3.66 µM (active); in experiment [19], 23.5 µM (active). Further, the compound was classed as inactive in experiment [11] and in [18].
In the case of `C[C@H]1CCCC(=O)CCC/C=C/c2cc(O)cc(O)c2C(=O)O1`, the AC50 in experiment [20] is 0.00378 µM (active).
In the case of `C=C(C)C(=O)[O][Sn]([CH2]CCC)([CH2]CCC)[CH2]CCC`, the result in [1], in experiment [2], in [4], in experiment [6], in experiment [11] and in [13] was inactive. For the same compound, the outcome in experiment [15] and in experiment [16] was inactive. The AC50 in experiment [3] is 0.773 µM (active); in experiment [5], 0.248 µM (active); in [7] it was 0.294 µM (active); in experiment [8], 0.188 µM (active); in [9] it was 0.228 µM (active); in [10], 0.0519 µM (active). Also, the concentration at half-maximal activity (AC50) in [12] is 0.0391 µM (active); in [14] it was 0.159 µM (active); in experiment [17], 0.0408 µM (active); in experiment [18], 0.395 µM (active); in experiment [19], 0.0558 µM (active).
